# Measurements from PubChem BioAssay AID504329 (Southern Research Specialized Biocontainment Screening …, 2011).
# The whole screen tested about 340,000 compounds, of which about 1,000 (0.29%) were called active. A selection follows. Potency and affinity values are given separately. Values without a mark were called inactive. Rule as the data show it: inconclusive = inhibition above about 27% without an active follow-up result; inactive = below that.
# Assay: NS1A inhibition, H1N1 influenza, cell based functional assay (AID 504329)
# Conditions: percent inhibition, at 12.5 µM, stronger effect = higher value
row,Compound,inhibition
1,CCOC(=O)c1c(NC(=O)COC(=O)c2ccccn2)sc(C(=O)N(C)C)c1C,-8.42%
2,CCOC(=O)c1sc(NC(=O)CNCc2cccnc2)c(C(=O)OCC)c1C,-2.69%
3,COCCN(C(=O)c1csnn1)C(C(=O)NC1CCCCC1)c1ccccc1F (stereo unspecified),-4.23%
4,CCCSc1ccc([C@H]2N[C@@](C)(C(=O)OC)[C@H]3C(=O)N(C)C(=O)[C@@H]23)cc1,6.02%
5,COC(=O)c1cc2cc(NS(=O)(=O)c3ccc(C)cc3)ccc2s1,-3.1%
6,N=C(N)N=Nc1c(O)[nH]c2ccc(Br)cc12,-0.68%
7,NC(=S)N=Nc1c(O)[nH]c2ccccc12,14.1%
8,O=C(N=Nc1c(O)[nH]c2ccccc12)c1ccc(CN2CCOCC2)cc1,7.41%
9,Oc1[nH]c2ccc(Br)cc2c1N=NC(=S)Nc1ccc(F)cc1,-7.69%
10,Cc1ccc(N(CC(=O)NC2CCCCC2)C(=O)CNC(=O)c2ccco2)cc1C,7.87%
11,CC(C)c1ccc(C(=O)OCC(=O)NC2CCCC2)cc1,1.66%
12,CCOc1ccc(N2CC(O)(c3cccs3)[N+]3=C2CCCC3)cc1 (stereo unspecified),2.37%
13,COc1ccccc1C(=O)NC(CCSC)C(=O)NCc1ccncc1 (stereo unspecified),-4.75%
14,CCc1cc2c(=O)oc(-c3ccc(F)cc3)nc2s1,-6.8%
15,COC(=O)C1CC2=C(CCC2=O)N(c2ccccc2)C1=O (stereo unspecified),-7.88%
16,Cc1ccc(S(=O)(=O)N(C)C)cc1NC(=O)COC(=O)/C(=C/c1ccc(F)cc1)c1cccs1,-0.58%
17,O=C1Nc2ccccc2C1=O,0.1%
18,O=C1/C(=C/c2ccccc2)Nc2ccccc21,14.7%
19,O=C(COC(=O)CN1C(=O)COc2ccccc21)NCc1ccc(F)cc1,-6.84%
20,COc1ccc(CN(C)CC(=O)Nc2sc3c(c2C#N)CCC3)c(OC)c1,-1.01%
21,CCc1ccc(NSc2ccccc2[N+](=O)[O-])cc1,28.4%
22,O=[N+]([O-])c1nn(-c2ccccc2)[n+]([O-])c1N1CCN(c2ccccc2F)CC1,2.62%
23,CC(=O)c1ccc(NC(=S)Nc2ccc(Br)c(Cl)c2)cc1,-4.9%
24,Cc1ccc(N=C2C(=O)Nc3ccccc32)cc1,-4.95%

row,Compound,inhibition
1,CC(=O)N(C)c1ccc(N=C2C(=O)Nc3ccccc32)cc1,3.21%
2,C=CCn1c(SCC(=O)N(C)C)nc2cc(C(=O)O)ccc2c1=O,-7.19%
3,C=CCn1c(Sc2ccccc2)nc2c1c(=O)[nH]c(=O)n2C,-6.06%
4,COc1ccc([C@H]2CC(=O)C=C(c3ccc(O)cc3)C2)cc1OC,-4.89%
5,CN(C)c1ccc(C(=O)NN2C(=O)c3ccccc3C2=O)cc1,-1.57%
6,CN(C)c1ccc(/C=N/N2C(=O)c3ccccc3C2=O)cc1,-9.49%
7,CCc1ccc(-c2cc(C)no2)cc1S(=O)(=O)Nc1cc(C)on1,1.29%
8,Cc1ccccc1-c1nc(CS(=O)CC(=O)NCCN2CCOCC2)c(C)o1 (stereo unspecified),-1.58%
9,Nc1ccccc1N=Nc1ccccc1N,18.4%
10,CC(C)(C)C1=CC(O)(c2ccccc2)C=C(C(C)(C)C)C1=O,-2.37%
11,COc1cccc(NC(=O)COC(=O)c2ccco2)c1,7.2%
12,CCOc1cccc(CNCCCSc2ncccn2)c1,1.33%
13,O=C(O)c1cccc2cccc(-c3c4ccc(=O)c(O)c-4oc4c(O)c(O)ccc34)c12,13%
14,O=C1c2ccccc2C(=O)c2c1ccc(O)c2O,17.2%
15,Cc1ccc(OCCNC(=O)C2CC(=O)N(Cc3ccccc3)C2)cc1 (stereo unspecified),4.88%
16,CC1CCN(S(=O)(=O)c2ccccc2[N+](=O)[O-])CC1,16.9%
17,CC1CCN(CC(O)COc2ccc(-c3ccccc3)cc2)CC1 (stereo unspecified),19.9%
18,Cc1nn(-c2cc(N3CCCCC3)ccc2N)c(=O)c2ccccc12,2.92%
19,CN1CCN(c2ccc(N)c(N3CCN(C)CC3)c2)CC1,17.9%
20,O=C(C[C@@H]1C/C=C\C[C@@H](Cc2ccc(F)cc2)C(=O)OCCNC1=O)NCCO,0.47%
21,O=C1Nc2ccc(Br)cc2C12OCCO2,-14.6%
22,CCOc1ccc(C(=O)NCc2ccc3c(c2)OCO3)cc1OCC,-1.8%
23,O=C(COC(=O)c1ccc[nH]c1=O)NC1CCCCCCC1,-1.92%
24,FC(F)(F)c1cc(C(F)(F)F)c2ccc(Oc3ccccc3)nc2n1,-1.17%

row,Compound,inhibition
1,Cc1ccc(/C=N/Nc2ccc3c(C(F)(F)F)cc(C(F)(F)F)nc3n2)cc1,-11.1%
2,N#CC(c1ccc(Cl)cc1)c1ccc2c(C(F)(F)F)cc(C(F)(F)F)nc2n1 (stereo unspecified),21.3%
3,N#CC(c1cccc(Cl)c1)c1ccc2c(C(F)(F)F)cc(C(F)(F)F)nc2n1 (stereo unspecified),20.9%
4,O=C(C1=C[C@H](c2ccc3c(c2)OCO3)C[C@H](OCCCCO)O1)N1CCOCC1,-1.7%
5,O=C(c1cc2cc(F)ccc2[nH]1)N1CCCC(Nc2ccc(F)cc2)C1 (stereo unspecified),9.28%
6,CCc1ccc(S(=O)(=O)/N=C2\C=C(NS(=O)(=O)c3ccccc3)C(=O)c3ccccc32)cc1,11.2%
7,CCc1ccc(S(=O)(=O)/N=C2\C=C(Nc3ccc(C(=O)O)cc3)C(=O)c3ccccc32)cc1,25.1%
8,CC(C)c1ccc(S(=O)(=O)/N=C2\C=C(NS(=O)(=O)c3ccccc3)C(=O)c3ccccc32)cc1,14.3%
9,CC(C)(C)c1ccc(S(=O)(=O)/N=C2\C=C(NS(=O)(=O)c3ccccc3)C(=O)c3ccccc32)cc1,11.3%
10,Cc1ccc(S(=O)(=O)Nc2c(NC3CCCCC3)c3ccccc3oc2=O)c(C)c1,0.02%
11,Cc1ccn(CCC(=O)N2CCCC(CCC(=O)N3CCN(c4ccccn4)CC3)C2)n1 (stereo unspecified),-2.86%
12,Cc1cc(C)c(NC(=O)CNC(=O)COC(=O)CNC(=O)c2ccc(Cl)cc2Cl)c(C)c1,-0.98%
13,CCOC(=O)N1CCC(NS(=O)(=O)c2cc(Br)cc3c2N(C(=O)CC)CC3)CC1,7.36%
14,Cc1ccccc1Nc1c(-c2ccccn2)nc2c(C)cccn12,-0.06%
15,Cc1ccc(Nc2c(-c3ccccn3)nc3cc(C)ccn23)cc1,53%
16,Cc1ccn2c(Nc3ccccc3)c(-c3ccccn3)nc2c1,-0.92%
17,Cc1cccc(C)c1Nc1c(-c2ccccn2)nc2ccccn12,29.7%
18,CCOC(=O)CN(C(=O)c1snc(C(N)=O)c1N)C(C(=O)NC1CCCCC1)c1ccc(F)cc1 (stereo unspecified),1.16%
19,COc1ccc(C(=O)N/C(=C\c2cn(C)c3ccccc23)C(=O)NCCCn2ccnc2)cc1OC,4.02%
20,O=C(NCCc1ccc(Cl)cc1)C(=O)c1c[nH]c2ccccc12,-31.4%
21,O=C(Nc1ccc(N2CCOCC2)cc1)C1CCCCN1S(=O)(=O)c1ccccc1 (stereo unspecified),-25.6%
22,c1ccc(CN2CCNCC2)nc1,2.99%
23,c1cc(CNCCN2CCNCC2)ccn1,-2.65%
24,CN(CCCNC(=O)CCC(=O)N1CCOc2ccc(Cl)cc21)Cc1ccccc1,3.8%

row,Compound,inhibition
1,O=C(CN1C(=O)NC2(CCc3ccccc32)C1=O)c1cccs1 (stereo unspecified),-5.04%
2,COc1ccccc1/C=N/Nc1nc(C)cc(C)n1,-18.3%
3,COc1ccc(CCN=Cc2ccccc2O)cc1OC,-18.6%
4,COc1ccc(/C=N/Nc2nnc(Cc3ccc(OC)c(OC)c3)c(=O)[nH]2)cc1,12.1%
5,COc1ccc(Cc2nccc3cc(OC)c(OC)cc23)cc1OC,0.89%
6,CCc1ccc2[nH]c3nc(N/N=C/c4ccc(O)cc4O)nnc3c2c1,1.89%
7,COc1ccc(Cc2nc3ccccc3n2CC(=O)N/N=C/c2ccc(C)cc2O)cc1OC,1.09%
8,COc1ccc(/C=N/Nc2nnc(Cc3ccc(OC)c(OC)c3)c(=O)[nH]2)cc1OC,-2.26%
9,COc1ccc(Cc2nnc(SC)[nH]c2=O)cc1OC,-0.91%
10,COc1ccc(NC2c3ccccc3C(=O)N2c2ccccn2)cc1Cl (stereo unspecified),25%
11,Cn1c(=O)c(=O)n(C)c2cc(S(=O)(=O)NCc3ccc(Cl)cc3)ccc21,-12%
12,O=C(CSc1ccccc1)NNC(=O)c1ccncc1,-1.89%
13,CC(C)CC(=O)Nc1nnc(S(=O)(=O)Nc2ccccc2)s1,0.61%
14,CCCCn1c(=O)[nH]c(=O)c2c1nc(-c1ccccc1OC(F)F)n2C,-2.54%
15,Cc1ccc(NCC(=O)N/N=C/c2cccn2C)cc1,1.43%
16,Cc1cc(N2CCN(CC(O)C(F)(F)F)CC2)c2ccccc2n1 (stereo unspecified),15.7%
17,CCC(CO)Oc1cc(NCc2cccc(C(F)(F)F)c2)c2ncn(C(C)C)c2c1 (stereo unspecified),-6.24%
18,COCCN(CC1CCCN(C2Cc3ccccc3C2)C1)C(=O)CCC(C)=O (stereo unspecified),-22.6%
19,CN(CC(=O)Nc1ccc(Cl)cc1F)C1=NS(=O)(=O)c2ccccc21,5.4%
20,COc1ccc(S(=O)(=O)Nc2ccc(NC(C)=O)cc2)cc1[N+](=O)[O-],9.65%
21,COc1cc(CNc2ccc(N3CCCC3)cc2)cc(Cl)c1OC,21.3%
22,CCOc1c(Cl)cc(CNc2ccc(N3CCCC3)cc2)cc1OC,15.9%
23,Clc1ccc(CNc2ccc(N3CCN(Cc4ccccc4)CC3)cc2)cc1,20.5%
24,CCOc1ccc(CNc2ccc(N3CCCC3)cc2)cc1,21.7%
